Results filed as inconclusive are left out. A number with no mark means an inactive call. Calls come from the whole dose curve; as a rule, active = well fitted inhibition curve with a large enough effect; inconclusive = small, poorly fitted or top-dose-only effect; inactive = no such curve, though single readings can be large or run the other way.
Test: Confirmatory fluorescence-based thiol-reactive (MSTI) qHTS assay for identification of artifact compounds
Conditions: MSTI thiol-reactivity probe, 1 h; series mostly up to 39.2 µM; activity change, negative = inhibition: at the top concentration
Description: PI: Alexander Tropsha Ph.D. UNC Eshelman School of Pharmacy University of North Carolina, Chapel Hill, North Carolina Hits from high-throughput screening (HTS) of chemical libraries are often false positives due to their interference with the assay detection technology. In response to this problem, we generated the largest publicly available library of chemical liabilities and developed a free webtool to predict HTS artifacts, both of which are described herein. More specifically, we generated, curated, and integrated HTS datasets for thiol reactivity, redox activity, and luciferase (firefly and nano) activity. Using these curated datasets, we developed and validated several Quantitative Structure-Interference Relationship (QSIR) models to predict nuisance behavior. […] These models were employed for virtual profiling of the National Center for Advancing Translational Science's (NCATS) in-house library, and 256 compounds for each assay were selected for the experimental validation of nuisance behavior. The BA for these external predictions ranged from 58 to 78% for compounds within the applicability domains of the models. […] The models developed in this study, along with aggregation models previously developed by our group (SCAM Detective) were implemented in "Liability Predictor," an online tool which may be used as part of chemical library design or for triaging HTS hits. Both the models and the curated datasets are publicly available at https://liability.mml.unc.edu/.
PROTOCOL TABLE SEQUENCE No. (e.g., 1, 2, 3, etc.); PARAMETER (e.g., Cells, Incubation, Reagent, etc.); VALUE; DESCRIPTION. 1; Reagent; 4 uL; […]. 2; Compounds and control; 16 nL; Kalypsis pin tool (Wako USA) equipped with a 1536-well pin head. 3; Incubation; 1 hour. 4; Detection; Fluorescence, ViewLux microplate reader, 525 nm excitation, 598 nm emission. NOTES (numbers refer to Sequence numbers above) 1. Assays determining (E)-2-(4-mercaptostyryl)-1,3,3-trimethyl-3H-indol-1-ium (MSTI) reactivity were performed as previously described in the literature with modifications for the quick identification of compounds reacting with thiol. In brief, 4 uL of MSTI or positive control Acetyl-MSTI (final concentrations of 4 uM and 4 uM, respectively) in assay buffer (2% DMSO in 1X PBS pH 7.4) was dispensed into all wells of a 1536-well assay plate (solid-bottom black plate; Greiner Bio One, Monroe, NC). 2. A Wako Pin-tool (Wako Automation, Richmond, VA) was used to transfer 16 nL of compounds (consisting of 7-plates in qHTS format, final concentration range 18.3 nM to 114 uM) or control MLS001163887 (final concentration range 1.22 nM to 40 uM). 3. Plates were centrifuged (121xg, 15 seconds) and incubated for 1 hour at room temperature protected from light. 4. Samples were read for fluorescence (Ex/Em = 525(20)/598(25) nm) on a ViewLux CCD imager (PerkinElmer). Data were normalized to Acetyl-MSTI (0% activity) and MSTI (100% activity) and the resulting percent inhibition data were fitted to a 4-parameter Hill equation using NCATS in-house software.

Row | Compound | activity change, negative = inhibition
1 | c1ccc2sc(SNC3CCCCC3)nc2c1 | 25.4%
2 | CC1CCCC(O)CCCCCc2cc(O)cc(O)c2C(=O)O1 (configuration not stated) | 108% [at 78.4 µM]
3 | O=c1ccc2cc(O[C@@H]3O[C@H](CO)[C@H](O)[C@H](O)[C@H]3O)c(O)cc2o1 | 5.87%
4 | COc1ccc2c3c1O[C@H]1[C@@H](O)C=C[C@H]4[C@@H](C2)NCC[C@@]341 | 31.7% [at 88 µM]
5 | C[C@H]1CCCC(=O)CCC/C=C/c2cc(O)cc(O)c2C(=O)O1 | 90.4%
6 | COc1ccc2[nH]cc(CCNCc3ccc(Br)cc3)c2c1 | -9.28%
7 | CC[C@H]1[C@@H]2C[C@H]3[C@@H]4N(C)c5ccccc5[C@]45C[C@@H](C2[C@H]5O)N3[C@@H]1O (some centres not stated) | -8.38% [at 13.1 µM]
